Measurements from PubChem BioAssay (NCATS).
Inconclusive results are not listed. Active and inactive are the calls of the source. Calls follow the shape of the dose curve; as a rule, active = well fitted cell-killing curve with a large enough effect; inconclusive = small, poorly fitted or top-dose-only effect, or effect the other way; inactive = flat fitted curve, though single readings scatter.

Legend:
Experiment in all cases: Primary qHTS to identify gynecologic anti-cancer compounds using libraries of approved drugs and bioactive compounds (AID 1345084); also: nearly all actives have a fitted effect of over 55% in size
C33A = conditions: Gynecologic cancer cell panel viability, ATPlite luminescence, 48 h; series mostly up to 57.5 µM
Procedure, shortened: (§1)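 Cells, 1,000 per well, plated 16 h, then exposed 48 h at 37 C to compounds. Viability by ATPlite luminescence after 15 min at room temperature.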

CAOV3 = conditions: Gynecologic cancer cell panel viability, ATPlite luminescence, 48 h; series mostly up to 57.5 µM
Procedure, shortened: as §1

CASKI = conditions: Gynecologic cancer cell panel viability, ATPlite luminescence, 48 h; series mostly up to 57.5 µM
Procedure, shortened: as §1

Es-2 = conditions: Gynecologic cancer cell panel viability, ATPlite luminescence, 48 h; series mostly up to 57.5 µM
Procedure, shortened: as §1

HeLa = conditions: Gynecologic cancer cell panel viability, ATPlite luminescence, 48 h; series mostly up to 57.5 µM
Procedure, shortened: as §1

Hek293T = conditions: Gynecologic cancer cell panel viability, ATPlite luminescence, 48 h, control line for the selectivity index; series mostly up to 57.5 µM
Procedure, shortened: as §1

JEG-3 = conditions: Gynecologic cancer cell panel viability, ATPlite luminescence, 48 h; series mostly up to 57.5 µM
Procedure, shortened: as §1

OV90 = conditions: Gynecologic cancer cell panel viability, ATPlite luminescence, 48 h; series mostly up to 57.5 µM
Procedure, shortened: as §1

PA-1 = conditions: Gynecologic cancer cell panel viability, ATPlite luminescence, 48 h; series mostly up to 57.5 µM
Procedure, shortened: as §1

Measured: Potency

CC(C)c1ccc(NC(=O)Cn2cnc3c2c(=O)n(C)c(=O)n3C)cc1
inactive: C33A | CAOV3 | CASKI | Es-2 | HeLa | Hek293T | JEG-3 | OV90 | PA-1

COc1ccc2c(NC(=O)Nc3cccc(C(F)(F)F)n3)ccnc2c1
inactive: C33A | CAOV3 | CASKI | Es-2 | HeLa | Hek293T | OV90

CCC(C)CNCC(=O)N1CCc2sccc2C1COc1cccc(C)c1 (stereo unspecified)
inactive: C33A | CAOV3 | CASKI | Es-2 | HeLa | Hek293T | JEG-3 | PA-1

COc1cc(CN(CCN)C(=O)c2cccs2)ccc1OCc1ccccc1
inactive: C33A | CAOV3 | CASKI | Es-2 | HeLa | Hek293T | JEG-3 | PA-1

C=C1C(=O)OC2/C=C(\C)CC3C=C(CC/C=C(\C)CCC12)C(=O)O3 (stereo unspecified)
inactive: C33A | CAOV3 | CASKI | Es-2 | HeLa | Hek293T | JEG-3 | PA-1

CCNC1(C(N)=O)CN(c2nc(C)nc3c(-c4ccc(Cl)cc4)c(-c4ccccc4Cl)nn23)C1
inactive: C33A | CAOV3 | CASKI | Es-2 | HeLa | Hek293T | JEG-3 | PA-1

CCC(C)CNCC(=O)N1CCC2SC=CC2C1COc1cccc(C)c1 (stereo unspecified)
inactive: C33A | CAOV3 | CASKI | Es-2 | HeLa | Hek293T | JEG-3 | OV90 | PA-1

CN(C)C(CCOc1cccc2ccccc12)c1ccccc1 (stereo unspecified)
inactive: C33A | CAOV3 | CASKI | Es-2 | HeLa | Hek293T | JEG-3 | PA-1

COc1ccc2nc(-c3cc(OC)c(OC)c(OC)c3)cc(C(=O)NCC(=O)Nc3ccc(C(C)=O)cc3)c2c1
inactive: C33A | CAOV3 | CASKI | Es-2 | HeLa | Hek293T | OV90

C#CCOc1ccc2c(c1)c(-c1ccc(C(C)C)cc1)nc(=O)n2C(C)C
inactive: C33A | CAOV3 | CASKI | Es-2 | HeLa | Hek293T | JEG-3 | PA-1

CC(=O)OC1CC(O)(C(C)C)C2C(OC(=O)c3ccc(O)cc3)C=C(C)C(=O)CC12C (stereo unspecified)
inactive: C33A | CAOV3 | CASKI | Es-2 | HeLa | Hek293T | JEG-3 | PA-1

C[C@@H]1C[C@H]2O[C@@]3(O[C@@H]2C(C)(C)O)C(O)[C@@]2(C)C4CCC5C(C)(C)[C@@H](O[C@H]6OC[C@H](O)[C@@H](O)[C@@H]6O)CC[C@@]56C[C@@]46CC[C@]2(C)C13 (stereo partly specified)
inactive: C33A | CAOV3 | CASKI | Es-2 | HeLa | Hek293T | JEG-3 | OV90 | PA-1

Cc1cc(C(=O)Nc2cc(Nc3ccc4c(/C=C/c5ccccn5)n[nH]c4c3)ccc2F)n(C)n1
inactive: C33A | CAOV3 | CASKI | Es-2 | HeLa | JEG-3 | OV90

O=C(Nc1ccc(Cl)cc1)Nc1cccc(-c2cccc(N3CCCC3)n2)c1
inactive: C33A | CAOV3 | CASKI | Es-2 | HeLa | Hek293T | OV90 | PA-1

C[C@H]1CO[C@@H]2Cn3cc(C(=O)NCc4ccc(F)cc4F)c(=O)c(O)c3C(=O)N12
inactive: C33A | CAOV3 | CASKI | Es-2 | HeLa | Hek293T | OV90 | PA-1

CC(C)C[C@H](CO)Nc1nc(S[C@@H](C)c2ccccc2)nc2nc(N)sc12
inactive: C33A | CAOV3 | CASKI | Es-2 | HeLa | Hek293T | OV90 | PA-1

N#Cc1ccc2ncnc(NCCc3ccccc3)c2c1
inactive: C33A | CAOV3 | CASKI | Es-2 | HeLa | JEG-3 | OV90 | PA-1

C=C1C(=O)OC2CC(C)C(CCC(C)O)=CCC12 (stereo unspecified)
inactive: C33A | CAOV3 | CASKI | Es-2 | HeLa | Hek293T | OV90 | PA-1

O=C(NCCO)c1cccc(-c2cc(Nc3ccc(OC(F)(F)F)cc3)ncn2)c1
inactive: C33A | CAOV3 | CASKI | Es-2 | HeLa | JEG-3 | OV90 | PA-1

COc1ccc(N2CCN(C(=O)c3cc4c(s3)-c3ccccc3S(=O)(=O)C4)CC2)cc1
inactive: C33A | CAOV3 | CASKI | Es-2 | HeLa | JEG-3 | OV90 | PA-1

COC(=O)CC(O)CC(O)/C=C/c1c(C)ccc2c1C(OC(C)=O)CC(C)C2 (stereo unspecified)
inactive: C33A | CAOV3 | CASKI | Es-2 | Hek293T | JEG-3
